Results reported in PubChem BioAssay (NCI).
This is part of a sample that, as a whole, favours compounds with a hit. Of some 79,000 tested, about 15% had one in any assay. A number with no mark means an inactive call. Calls of active or inactive are those of the source. Rule as the data show it: active = growth inhibition above about 70%; inactive = the rest.

Assay: NCI Yeast Anticancer Drug Screen. Data for the mlh1 rad18 strain (AID 175)
Settings: S. cerevisiae mlh1 rad18 strain growth inhibition, active compounds read high
Procedure: Growth inhibition of yeast strains with defined genetic alterations is measured as a screen for potential anti-cancer activity. Selected strains with alterations in DNA damage repair or cell cycle control were exposed to compounds and growth inhibition was measured relative to vehicle treated controls. The strain used in this assay is mlh1 rad18

[1] = at 5.0 µM (retest, dose inferred, filed as 0.5)
[2] = at 50.0 µM (retest, dose inferred, filed as 5.0)

Structure (SMILES) | growth inhibition [1] | growth inhibition [2] | growth inhibition (at 50.0 µM)
COC(=O)c1cc(-c2ccc(C)cc2)[nH]c(=O)c1C#N | 0% | -1% | 90.2% (active)
c1ccc2c(c1)c1ncccc1c1nccnc21 | -97% | -73% | 33.9%
O=C1c2cc([N+](=O)[O-])ccc2-c2cccc(F)c21 | 9% | 64% | 82.5% (active)
C=C1CC(Cn2cc(Br)c(=O)[nH]c2=O)(c2ccc(-c3ccccc3)cc2)OC1=O (configuration not stated) | 68% | 99% (active) | 97.2% (active)
Cc1ccc(S(=O)(=O)NNC(=S)Nc2cccc3ccccc23)cc1 | -8% | 29% | -1.25%
CC(=O)OCCOCNC(=S)N/N=C(\C)c1cnccn1 | -29% | -7% | 62.4%
O=C(OCC=C1CCCC1)c1cc([N+](=O)[O-])cc([N+](=O)[O-])c1 | 7% | 94% (active) | 23.6%
CCN(CC)C(C)(C)C(=O)/C=C/c1ccccc1 | 57% | 95% (active) | 20.4%
COc1cc(C2c3cc4c(cc3OC(NNc3ccccc3)C2C)OCO4)cc(OC)c1OC (configuration not stated) | 36% | 94% (active) | 77% (active)
Cc1ccc(Nc2nc3c(=O)n(C)c(=O)n(C)c3nc2Nc2ccc(C)cc2)cc1 | -14% | 89% (active) | 95.7% (active)
O=[N+]([O-])c1ccc(=S)[nH]c1 | 51% | 99% (active) | 93.1% (active)
COc1ccc(O)c(/C=N\Nc2ccccc2)c1 | -132% | 13% | 98.5% (active)
COc1ccc(/C=C/C(=O)C(C)(C)Br)cc1 | 89% (active) | 99% (active) | 94.4% (active)
O=C(N=Nc1cc(Cl)ccc1Cl)NNc1cc(Cl)ccc1Cl | 5% | 86% (active) | 68.9%
